Laboratory results taken from PubChem BioAssay (Tox21).
Values without a mark were called inactive. Records with an inconclusive call do not appear. Where a call stands in place of a potency, no number is given. Active and inactive are the calls of the source. The call rests on the fitted dose curve; in most records, active means well fitted curve in the direction sought with a large enough effect in the repeat runs; inconclusive means weak or mixed curves; inactive means no such curve, though single readings can be large; an effect the other way counts as inactive or inconclusive.

Key:
[1] = A CellTox Green Cytotoxicity Assay to monitor cytotoxicity in HEK293 cells - 40 hour (AID 1224871); further: nearly all actives have a fitted effect of over 45% in size
Procedure, shortened: (§1)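 HEK293 cells premixed with CellTox Green dye were seeded at 600 cells/well and left 5 h at 37 C/5% CO2 before pin transfer of 23 nL compound in DMSO. Fluorescence from dye bound to dead-cell DNA was read during 40 h treatment.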

[2] = qHTS RealTime-Glo MT Cell Viability Assay in HEK293 cells - 16 hour (AID 1224872); further: top concentration of the series differs between compounds; nearly all actives have a fitted effect of over 50% in size
Procedure, shortened: (§2)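 Assay medium contained NanoLuc luciferase plus cell-permeant prosubstrate, added with HEK293 cells at 600 cells/well. After 5 h at 37 C/5% CO2 compounds were added; plates stayed at 37 C for 40 h with serial luminescence reads.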

[3] = qHTS RealTime-Glo MT Cell Viability Assay in HepG2 cells - 8 hour (AID 1224873); further: nearly all actives have a fitted effect of over 55% in size
Procedure, shortened: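 HepG2 cells (600/well) mixed with RealTime-Glo MT reagent, settled 5 h at 37 C/5% CO2 before compound addition. Nonlytic NanoLuc luminescence from viable-cell prosubstrate reduction read repeatedly during 40 h treatment at 37 C.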

[4] = qHTS RealTime-Glo MT Cell Viability Assay in HEK293 cells - 40 hour (AID 1224874); settings: RealTime-Glo luminescence; max response: hits give low values; further: nearly all actives have a fitted effect of over 50% in size
Procedure, shortened: (§3)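 HEK293 cells mixed with RealTime-Glo reagents (NanoLuc plus cell-permeant prosubstrate) at 600 cells/well, preincubated 5 h at 37 C/5% CO2, then given 23 nL compound in DMSO. Nonlytic luminescence from viable cells was read at 0, 8, 16, 24, 32 and 40 h.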

[5] = A CellTox Green Cytotoxicity Assay to monitor cytotoxicity in HEK293 cells - 24 hour (AID 1224875); further: series mostly up to about 77 µM; nearly all actives have a fitted effect of over 45% in size
Procedure, shortened: as §1

[6] = A CellTox Green Cytotoxicity Assay to monitor cytotoxicity in HepG2 cells - 16 hour (AID 1224876); further: nearly all actives have a fitted effect of over 45% in size; further: potency means the concentration at half of the fitted maximal effect
Procedure, shortened: (§4)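 HepG2 cells were seeded together with the CellTox Green dye at 600 cells/well, left 5 h at 37 C/5% CO2, then given compounds in DMSO. Fluorescence from dye bound to dead-cell DNA was read repeatedly over 40 h of treatment at 37 C.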

[7] = qHTS RealTime-Glo MT Cell Viability Assay in HepG2 cells - 32 hour (AID 1224877); further: nearly all actives have a fitted effect of over 55% in size
Procedure, shortened: (§5)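 qHTS, HepG2, 600 cells/well, RealTime-Glo (NanoLuc + prosubstrate) added with cells; 5 h preincubation; DMSO compound addition; 37 C; luminescence at 0/8/16/24/32/40 h.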

[8] = A CellTox Green Cytotoxicity Assay to monitor cytotoxicity in HepG2 cells - 40 hour (AID 1224879); further: nearly all actives have a fitted effect of over 40% in size
Procedure, shortened: as §4

[9] = qHTS RealTime-Glo MT Cell Viability Assay in HEK293 cells - 0 hour (AID 1224880); further: top concentration of the series differs between compounds; nearly all actives have a fitted effect of over 45% in size
Procedure, shortened: as §3

[10] = A CellTox Green Cytotoxicity Assay to monitor cytotoxicity in HEK293 cells - 32 hour (AID 1224881); further: nearly all actives have a fitted effect of over 40% in size
Procedure, shortened: as §1

[11] = A CellTox Green Cytotoxicity Assay to monitor cytotoxicity in HepG2 cells - 0 hour (AID 1224882); further: nearly all actives have a fitted effect of over 35% in size
Procedure, shortened: as §4

[12] = A CellTox Green Cytotoxicity Assay to monitor cytotoxicity in HepG2 cells - 32 hour (AID 1224883); further: nearly all actives have a fitted effect of over 50% in size; further: potency means the concentration at half of the fitted maximal effect
Procedure, shortened: as §4

[13] = A CellTox Green Cytotoxicity Assay to monitor cytotoxicity in HEK293 cells - 8 hour (AID 1224884); further: nearly all actives have a fitted effect of over 35% in size
Procedure, shortened: as §1

[14] = qHTS RealTime-Glo MT Cell Viability Assay in HepG2 cells - 16 hour (AID 1224885); further: nearly all actives have a fitted effect of over 50% in size
Procedure, shortened: as §5

[15] = qHTS RealTime-Glo MT Cell Viability Assay in HEK293 cells - 24 hour (AID 1224886)
Procedure, shortened: as §2

[16] = qHTS RealTime-Glo MT Cell Viability Assay in HEK293 cells - 8 hour (AID 1224887)
Procedure, shortened: as §3

[17] = A CellTox Green Cytotoxicity Assay to monitor cytotoxicity in HEK293 cells - 16 hour (AID 1224888); further: nearly all actives have a fitted effect of over 35% in size
Procedure, shortened: as §1

[18] = qHTS RealTime-Glo MT Cell Viability Assay in HepG2 cells - 0 hour (AID 1224889); further: nearly all actives have a fitted effect of over 50% in size
Procedure, shortened: as §5

[19] = A CellTox Green Cytotoxicity Assay to monitor cytotoxicity in HepG2 cells - 8 hour (AID 1224890); further: nearly all actives have a fitted effect of over 45% in size
Procedure, shortened: as §4

[20] = A CellTox Green Cytotoxicity Assay to monitor cytotoxicity in HepG2 cells - 24 hour (AID 1224878); further: nearly all actives have a fitted effect of over 45% in size; further: potency means the concentration at half of the fitted maximal effect
Procedure, shortened: as §4

SMILES: CCCCCCCCC(CO)CCCCCC (stereo not given)
- Potency [1]: inactive
- Potency [2]: inactive
- Potency [3]: inactive
- max response [4]: 1.58%
- Potency [5]: inactive
- Potency [6]: inactive
- Potency [7]: inactive
- Potency [8]: inactive
- Potency [9]: inactive
- Potency [10]: inactive
- Potency [11]: inactive
- Potency [12]: inactive
- Potency [13]: inactive
- Potency [14]: inactive
- Potency [15]: inactive
- Potency [16]: inactive
- Potency [17]: inactive
- Potency [18]: inactive
- Potency [19]: inactive

SMILES: O=[N+]([O-])c1cc[n+]([O-])cc1
- Potency [1]: inactive
- Potency [2]: inactive
- Potency [3]: inactive
- max response [4]: -21.4%
- Potency [5]: inactive
- Potency [6]: inactive
- Potency [20]: inactive
- Potency [8]: inactive
- Potency [9]: inactive
- Potency [10]: inactive
- Potency [11]: inactive
- Potency [12]: inactive
- Potency [13]: inactive
- Potency [15]: inactive
- Potency [16]: inactive
- Potency [17]: inactive
- Potency [18]: inactive
- Potency [19]: inactive

SMILES: CCN(CC)CCc1nc(-c2ccccc2)no1
- Potency [1]: inactive
- Potency [2]: inactive
- Potency [3]: inactive
- max response [4]: 0.0849%
- Potency [5]: inactive
- Potency [6]: inactive
- Potency [7]: inactive
- Potency [20]: inactive
- Potency [8]: inactive
- Potency [10]: inactive
- Potency [11]: inactive
- Potency [12]: inactive
- Potency [14]: inactive
- Potency [15]: inactive
- Potency [16]: inactive
- Potency [17]: inactive
- Potency [18]: inactive
- Potency [19]: inactive

SMILES: CC(=O)N(CC(=O)N(C)C)c1ccccc1
- Potency [1]: inactive
- Potency [2]: inactive
- Potency [3]: inactive
- max response [4]: 1.18%
- Potency [5]: inactive
- Potency [6]: inactive
- Potency [7]: inactive
- Potency [20]: inactive
- Potency [10]: inactive
- Potency [11]: inactive
- Potency [12]: inactive
- Potency [13]: inactive
- Potency [15]: inactive
- Potency [16]: inactive
- Potency [17]: inactive
- Potency [18]: inactive
- Potency [19]: inactive

SMILES: COCCOCCOCCOCCOC
- Potency [1]: inactive
- Potency [2]: inactive
- Potency [3]: inactive
- max response [4]: -6.35%
- Potency [5]: inactive
- Potency [6]: inactive
- Potency [7]: inactive
- Potency [8]: inactive
- Potency [9]: inactive
- Potency [10]: inactive
- Potency [11]: inactive
- Potency [12]: inactive
- Potency [13]: inactive
- Potency [14]: inactive
- Potency [15]: inactive
- Potency [16]: inactive
- Potency [17]: inactive
- Potency [18]: inactive

SMILES: C=CC(=O)OCCOC(=O)CCC(=O)O
- Potency [1]: inactive
- Potency [2]: inactive
- Potency [3]: inactive
- max response [4]: 19.5%
- Potency [5]: inactive
- Potency [6]: inactive
- Potency [20]: inactive
- Potency [8]: inactive
- Potency [9]: inactive
- Potency [10]: inactive
- Potency [11]: inactive
- Potency [12]: inactive
- Potency [14]: inactive
- Potency [17]: inactive
- Potency [18]: inactive
- Potency [19]: inactive

SMILES: NC(N)=N/N=C/c1c(Cl)cccc1Cl
- Potency [1]: inactive
- Potency [2]: inactive
- Potency [3]: inactive
- max response [4]: -22.8%
- Potency [5]: inactive
- Potency [6]: inactive
- Potency [7]: inactive
- Potency [10]: inactive
- Potency [11]: inactive
- Potency [13]: inactive
- Potency [14]: inactive
- Potency [15]: inactive
- Potency [17]: inactive

SMILES: CC1=CC(=O)/C(=C(/C)O)C(=O)O1
- Potency [1]: inactive
- Potency [2]: inactive
- Potency [3]: inactive
- max response [4]: 16.6%
- Potency [5]: inactive
- Potency [6]: inactive
- Potency [20]: inactive
- Potency [8]: inactive
- Potency [9]: inactive
- Potency [10]: inactive
- Potency [11]: inactive
- Potency [12]: inactive
- Potency [13]: inactive
- Potency [14]: inactive
- Potency [15]: inactive
- Potency [17]: inactive
- Potency [18]: inactive
- Potency [19]: inactive

SMILES: OCC1CC2CC1C1CCC(CO)C21 (stereo not given)
- Potency [1]: inactive
- Potency [2]: inactive
- Potency [3]: inactive
- max response [4]: -17.3%
- Potency [5]: inactive
- Potency [6]: inactive
- Potency [7]: inactive
- Potency [20]: inactive
- Potency [8]: inactive
- Potency [10]: inactive
- Potency [11]: inactive
- Potency [12]: inactive
- Potency [13]: inactive
- Potency [14]: inactive
- Potency [15]: inactive
- Potency [16]: inactive
- Potency [17]: inactive
- Potency [18]: inactive
- Potency [19]: inactive

SMILES: CC(C)c1cccc(C(C)C)c1NC(=O)NS(=O)(=O)c1cc(C(C)(C)O)co1
- Potency [1]: inactive
- Potency [2]: inactive
- Potency [3]: inactive
- max response [4]: 6.33%
- Potency [5]: inactive
- Potency [6]: inactive
- Potency [7]: inactive
- Potency [20]: inactive
- Potency [8]: inactive
- Potency [10]: inactive
- Potency [11]: inactive
- Potency [12]: inactive
- Potency [14]: inactive
- Potency [15]: inactive
- Potency [16]: inactive
- Potency [17]: inactive
- Potency [18]: inactive

SMILES: CN(C)C/C=C(/c1ccc(Br)cc1)c1cccnc1
- Potency [1]: inactive
- Potency [2]: inactive
- Potency [3]: inactive
- max response [4]: 2.35%
- Potency [5]: inactive
- Potency [6]: inactive
- Potency [7]: inactive
- Potency [8]: inactive
- Potency [9]: inactive
- Potency [10]: inactive
- Potency [11]: inactive
- Potency [12]: inactive
- Potency [14]: inactive
- Potency [15]: inactive
- Potency [16]: inactive
- Potency [17]: inactive
- Potency [18]: inactive
- Potency [19]: inactive

SMILES: CCN(CC)CCOC(=O)C1(c2ccccc2)CCCC1
- Potency [1]: inactive
- Potency [2]: inactive
- Potency [3]: inactive
- max response [4]: -9.49%
- Potency [5]: inactive
- Potency [6]: inactive
- Potency [7]: inactive
- Potency [9]: inactive
- Potency [10]: inactive
- Potency [11]: inactive
- Potency [12]: inactive
- Potency [13]: inactive
- Potency [14]: inactive
- Potency [15]: inactive
- Potency [16]: inactive
- Potency [17]: inactive
- Potency [18]: inactive
- Potency [19]: inactive

SMILES: CC(C(=O)O)c1ccc(-c2ccccc2)c(F)c1 (stereo not given)
- Potency [1]: inactive
- Potency [2]: inactive
- Potency [3]: inactive
- max response [4]: -0.192%
- Potency [5]: inactive
- Potency [6]: 49 µM (active)
- Potency [7]: inactive
- Potency [20]: 54.9 µM (active)
- Potency [9]: inactive
- Potency [10]: inactive
- Potency [11]: inactive
- Potency [12]: 54.9 µM (active)
- Potency [13]: inactive
- Potency [14]: inactive
- Potency [15]: inactive
- Potency [17]: inactive
- Potency [18]: inactive

SMILES: O=C(CCN1CCN2CCCC2C1)N1c2ccccc2Sc2ccc(Cl)cc21 (stereo not given)
- cytotoxicity increase [1]: 2.75% [at 15.8 µM]
- activity change, negative = cytotoxicity [2]: -13.3% [at 15.8 µM]
- viability change, negative = cytotoxic [3]: -2.56% [at 15.8 µM]
- max response [4]: -21.5%
- activity change [5]: 0.914% [at 15.8 µM, hits give high values]
- cytotoxicity increase [6]: 6.02% [at 15.8 µM]
- activity change, negative = cytotoxic [7]: -4.67% [at 15.8 µM]
- cytotoxicity [20]: 14.6% [at 15.8 µM]
- cytotoxicity increase [8]: 22.2% [at 15.8 µM]
- cytotoxicity increase [10]: 1.45% [at 15.8 µM]
- cytotoxicity [11]: 0.972% [at 15.8 µM]
- cytotoxicity increase [12]: 16.3% [at 15.8 µM]
- cytotoxicity increase [13]: -4.39% [at 15.8 µM]
- activity change, negative = cytotoxic [14]: -5.42% [at 15.8 µM]
- activity change, negative = cytotoxicity [15]: -17.5% [at 15.8 µM]
- activity change [17]: 1.83% [at 15.8 µM, hits give high values]
- activity change, negative = cytotoxicity [18]: -0.655% [at 15.8 µM]
- cytotoxicity increase [19]: 7.39% [at 15.8 µM]

SMILES: CN(C)CC/C=C1\c2ccccc2COc2ccccc21
- Potency [1]: inactive
- Potency [2]: inactive
- Potency [3]: inactive
- max response [4]: 3.53%
- Potency [5]: inactive
- Potency [6]: inactive
- Potency [20]: inactive
- Potency [9]: inactive
- Potency [10]: inactive
- Potency [11]: inactive
- Potency [13]: inactive
- Potency [15]: inactive
- Potency [16]: inactive
- Potency [17]: inactive
- Potency [18]: inactive
- Potency [19]: inactive
